Sampled rows, rich in hits. Any-hit rate of the full collection: about 6.1%.
ERG-DNA inh: qHTS for Small Molecule Inhibitors of the ERG Ets/DNA interaction | Transcriptional regulator ERG (Homo sapiens), P11308 | fluorescence polarization, His-ERG Ets domain / labelled DNA | Potency, µM (doses to about 76.9 µM), actives largely listed as inhibitors | hit rate 0.028% among 370,000; active = well fitted inhibition curve with a large enough effect in the polarisation, with a control signal flat; inconclusive = small, poorly fitted or top-dose-only effect, or effect the other way, or a change in a side signal; inactive = no such curve, though single readings can be large or run the other way; the % refers to the polarisation;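 also: polarization taken with two DNA probes labelled with fluorescein and Texas red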
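His-tagged ERG Ets domain (1 uM in the protein solution; 300mM KCl, 50mM Tris-HCl, 1mM EDTA, 1mM DTT, pH 7.5) received compound, then a probe mix of 5 nM fluorescein-DNA and 100nM Texas-615-DNA. Fluorescence polarization was read for both dyes.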
DRD3 agonist: qHTS of D3 Dopamine Receptor Agonist: qHTS; D(3) dopamine receptor (Homo sapiens), P35462; D3R DiscoveRx beta-arrestin cells, luminescence, 90 min; max activation, %; hit rate 0.58% among 410,000; AID 652048, 2013; in the data active = max activation above about 30%
Target sequence (P35462 whole entry, looked up): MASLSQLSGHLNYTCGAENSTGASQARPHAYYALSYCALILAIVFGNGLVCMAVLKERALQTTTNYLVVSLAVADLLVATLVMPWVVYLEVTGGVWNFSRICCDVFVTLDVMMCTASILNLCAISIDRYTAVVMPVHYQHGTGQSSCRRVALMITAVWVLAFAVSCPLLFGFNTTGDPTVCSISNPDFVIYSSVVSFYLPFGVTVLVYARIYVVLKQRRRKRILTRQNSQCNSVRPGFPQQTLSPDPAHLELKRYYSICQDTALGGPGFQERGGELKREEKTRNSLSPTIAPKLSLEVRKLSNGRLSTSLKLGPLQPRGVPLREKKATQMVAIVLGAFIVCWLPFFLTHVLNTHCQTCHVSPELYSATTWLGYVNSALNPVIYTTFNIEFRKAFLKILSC
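Cells at 1500/well, incubated overnight, then treated with pinned compounds (dopamine as control) for 90 min at 37 degrees C. DiscoveRx reagent added for 30 - 60 minutes at room temperature; luminescence read.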
DRD3 antagonist: qHTS of D3 Dopamine Receptor Antagonist: qHTS; D(3) dopamine receptor (Homo sapiens), P35462; D3R cells, DiscoveRx beta-arrestin luminescence, antagonist mode; hits give low values; max response, negative = inhibition, %; hit rate 2.5% among 360,000; AID 652054, 2013; in the data active = max response below about -50%; inconclusive = no clear call, values can overlap the other calls
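Cells plated overnight at 1500 cells/well, then exposed to library compounds with dopamine controls for 90 minutes at 37 degrees C. DiscoveRx reagent added for 30–60 minutes at room temperature; luminescence read, quantitative HTS format.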
D1 antagonist: Antagonist of Human D 1 Dopamine Receptor: qHTS. D(1A) dopamine receptor (Homo sapiens), P21728. HEK293 TREx D1 cells, calcium flux, dopamine EC80; hits give low values. activity change, negative = inhibition, % at 10 µM. hit rate 3.2% among 360,000. AID 504652, 2011; in the data active = activity change below about -30%
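Antagonism measured as reduced calcium response to an EC80 dopamine addition following 180 s compound pre-read; cells were inducible HEK293 Trex D1 plated overnight at 30 C, read kinetically at 1 cycle/sec.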
D1 PAM: Potentiators of Human D1 Dopamine Receptor: qHTS | HEK293 TREx D1 cells, calcium flux, dopamine EC20 potentiation | D(1A) dopamine receptor (Homo sapiens), P21728 | hit rate 0.036% among 360,000 | potentiation, % at 10 µM; in the data active = potentiation above about 30%
D1 ag: Allosteric Agonists of the Human D1 Dopamine Receptor: qHTS | D(1A) dopamine receptor (Homo sapiens), P21728 | HEK293 T-REx D1 cells, calcium flux, agonist mode | activation, % at 2 µM | hit rate 1% among 360,000 | AID 504660, 2011; in the data active = activation above about 30%
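Inducible HEK293 T-REx D1 cells, force-coupled to calcium signalling, were plated at 4000 cells/well with tetracycline and held overnight at 30 C. After no-wash calcium dye loading, compound-evoked calcium rise over 180 s flagged agonists.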
Numbers stand for hits; – = inactive; ? = inconclusive; · = no result given.

SMILES	ERG-DNA inh	DRD3 agonist	DRD3 antagonist	D1 antagonist	D1 PAM	D1 ag
CCCOc1cccc(C2c3c(oc4ccccc4c3=O)C(=O)N2c2nncs2)c1 (stereo unspecified)	–	56	·	–	–	–
CCCNC(=O)N(C)C[C@@H]1Oc2cc(C#CC(C)(C)O)ccc2S(=O)(=O)N([C@H](C)CO)C[C@H]1C	·	–	–	·	·	·
CCN(C(=O)CSc1nnc(-c2ccncc2)n1C)C1CCS(=O)(=O)C1 (stereo unspecified)	–	–	–	–	–	–
COc1ccc(C(=O)Nc2cc(C(C)=O)c(/C=C/N(C)C)oc2=O)cc1	–	–	–	–	–	41
C=C(C)c1cccc(C(C)(C)NC(=O)Nc2cc(C)ccn2)c1	–	–	–	–	–	–
c1ccc(-c2ccc3[nH]ccc3c2)cc1	–	–	–	·	–	–
CCOc1ccc(NCc2cccn2-c2nnc(N3CCC(C(=O)NCCc4ccc(OC)c(OC)c4)CC3)s2)cc1	–	–	·	-31	–	–
Cc1nn(C(C)C)c(C)c1CN1CCC(C(=O)Nc2cccc(-c3cccc(F)c3)c2)CC1	–	–	-53.4	–	–	31.5
Oc1c(Br)cc(Br)cc1CNc1ccc(F)cc1	–	–	–	-39	–	–
O=c1c(N2CCCCC2)csc2ccc(F)cc12	–	–	·	-74.8	–	–
O=C(NC(c1ccc2ccccc2n1)c1cccs1)C1CCN(Cc2cccc(C(F)(F)F)c2)CC1 (stereo unspecified)	·	–	?	·	·	·
OC(CSc1ccc(F)cc1)CN1CCN(c2ccccc2)CC1 (stereo unspecified)	–	–	-72.3	–	–	–
CCOc1ccc(NC(=O)c2cnn3c(C(F)F)cc(-c4ccc(C)cc4)nc23)cc1	–	–	·	–	–	–
COc1cc(/C=C(/C#N)c2nc3ccccc3c(=O)[nH]2)ccc1O	?	–	–	–	–	34
CN(C)S(=O)(=O)c1ccc(N2CCCC2)c(C(=O)NNC(=O)c2ccc(F)cc2)c1	–	–	–	–	–	–
CCc1cc2ccc(C)cc2nc1SCC(=O)NNC(=O)c1ccco1	–	–	–	–	–	–
CC12CCC(C(=O)Nc3cc(Cl)ccc3Cl)(C(Br)C1=O)C2(C)C (stereo unspecified)	–	–	–	–	–	–
Cc1ccc(NC(=O)CSCC(=O)NC2(C)CCS(=O)(=O)C2)cc1 (stereo unspecified)	–	–	–	-40.1	·	–
Cc1cc(NC(=O)CN2C(=O)NC(C)(c3ccc(OC(F)F)cc3)C2=O)no1 (stereo unspecified)	–	–	–	–	–	33
COc1ccc(NC(=S)N(CCCN2CCC(C)CC2)Cc2cccs2)cc1	–	–	-58	–	–	–
CCCCCCCCNCCS(=O)(=O)NCc1ccccc1	–	–	-81	·	·	·
CCOC(=O)c1c(NC(=O)CN2C(=O)NC(C)(c3ccc(OC(F)F)cc3)C2=O)sc(C)c1C (stereo unspecified)	–	–	–	–	–	31
CCOC(=O)N1CCN(c2c(NC3CCN(Cc4ccccc4)CC3)c(=O)c2=O)CC1	–	–	-51.1	–	·	–
COc1cc(C=C(C#N)c2ccc([N+](=O)[O-])cc2)ccc1O	·	–	-52	·	·	·
CCOC(=O)c1ccc(NC(=S)N(CCCN2CCN(CC)CC2)Cc2cccs2)cc1	–	–	–	–	–	49
SMILES	ERG-DNA inh	DRD3 agonist	DRD3 antagonist	D1 antagonist	D1 PAM	D1 ag
Cc1cccc(C(=O)NC2CC3CCCC(C2)N3Cc2ccccc2)c1 (stereo unspecified)	–	–	-111.6	-30.5	–	–
C/C(=N\NC(=O)c1ccc(Cl)cc1)c1ccccn1	–	–	-106	–	–	–
CCC(C)(C)n1nnnc1C(C(C)C)N(Cc1cccnc1)Cc1ccco1 (stereo unspecified)	–	–	–	-44	–	–
O=C1CCN(Cc2ccccc2)CCN1CCOc1ccccc1	–	–	–	–	–	–
C[C@H](CO)N1C[C@H](C)[C@@H](CN(C)C(=O)Nc2ccccc2)Oc2ccc(NC(=O)Cc3ccccc3)cc2C1=O	–	–	–	·	·	·
CN(C)CCOC(=O)C12CC3(C)CC(C)(CC(C)(C3)C1)C2	·	–	-84.3	–	–	–
O=S(=O)(c1ccc(F)cc1)N1CCC(O)(c2ccc3c(c2)OCO3)CC1	–	–	–	–	–	–
O=C1C=CN(Cc2ccccc2)C(c2ccccc2)C1 (stereo unspecified)	–	–	–	·	·	·
COCCC(=O)NNS(=O)(=O)c1ccc(Cl)cc1	–	–	–	–	–	–
CCN1CCc2c(sc(NC(=O)c3ccc(S(=O)(=O)N(CC)c4ccccc4)cc3)c2C(N)=O)C1	–	–	–	–	–	148
CC1=CC=CN2C1=NC(=O)CC2(C)C(=O)N(CC(=O)NC1CCCC1)Cc1ccccc1 (stereo unspecified)	–	–	–	–	–	–
Cc1ccc(Cl)cc1N1CCN(C(=O)c2cc3c(=O)n(C)c4ccccc4c3s2)CC1	–	–	·	–	–	–
CCc1cc(=O)oc2cc(C)c(CN3CCCC(C)C3)c(O)c12 (stereo unspecified)	–	–	–	–	–	–
CN(Cc1ccco1)C(=O)C1CCC(=O)N(CCc2cccc(F)c2)C1 (stereo unspecified)	–	–	–	–	–	–
CCOc1cc(CN2CCN(Cc3ccc(C)o3)C(CCO)C2)ccc1OC (stereo unspecified)	–	–	–	–	–	–
CN(C)S(=O)(=O)c1cc(NC(=O)CN2CCN(c3ccc(O)cc3)CC2)ccc1Cl	–	–	–	–	–	–
Cc1cn([C@H]2C[C@H](O)[C@@H](CCC(=O)NCc3ccc4c(c3)OCO4)O2)c(=O)[nH]c1=O	·	–	–	·	·	·
O=C(O)c1cccc(NC(=S)NC(=O)c2cncc(Br)c2)c1	–	–	-63	·	·	·
NC(=O)CCn1c(C(=O)c2ccc(Cl)cc2)c2ccccc2[n+]1[O-]	–	–	–	–	–	–
Cc1ccc(C(=O)c2cc3ccccc3o2)cc1[N+](=O)[O-]	–	–	?	·	–	–
CC(=O)Nc1ccc(OCC(O)CN2CCN(c3ccc(Cl)cc3)CC2)cc1 (stereo unspecified)	–	–	-72	–	–	–
COCCN(Cc1nc2ccccc2c(=O)[nH]1)C(=O)COc1c(C)cc(Cl)cc1C	–	–	–	–	–	–
Cc1cc2nc(-c3cccc(Cl)c3)c(Cc3cccc(Cl)c3)n2c(C)c1Br	·	–	–	·	·	·
CCCCCCCCCCCCCC[n+]1ccc(C)cc1	·	–	·	·	·	·
COC(=O)c1cccc(NC(=O)c2cccc(-n3cnnn3)c2)c1	·	–	–	·	·	·
CCOC(=O)/C(=C/c1ccc(N2CCC(c3ccccc3)=N2)cc1)C(C)=O	–	–	–	–	–	105

Bioassay records: PubChem, National Center for Advancing Translational Sciences (NCATS)
